Source: ChEMBL document CHEMBL4513216, “Probing the Open Global Health Chemical Diversity Library for Multistage-Active Starting Points for Next-Generation Antimalarials” (ACS Infect Dis, 2020)
Hit rate of the full screen: of about 69,000 compounds, about 8,600 (12%) showed an effect of 50% or more. This is one part of a sample in which strong results are shown more often than they occur.

system: Plasmodium berghei; test: Screen against P. berghei liver stage (PbLuc), transformed with Luciferase, at 10uM; format: functional, HepG2; details: tested at 10 uM

SMILES	INHIBITION
CN(C)c1cc(CNC(=O)c2ccccc2Cl)ccn1	-7.35%
O=C(CC1CCCC1)N1CCN2C[C@@H](CO)[C@H](c3ccccc3)[C@H]2C1	-16.4%
CC1=NC2(CCN(CC(C)c3ccccc3)CC2)C(=O)N1 (stereo unspecified)	14%
COc1cccc(OCc2cc(C(=O)NC[C@@H]3CCCN3)n[nH]2)c1	14.9%
COCC(=O)N1CCCC1c1cc(N2CCN(C(C)=O)CC2)cc(C)n1 (stereo unspecified)	18.9%
COc1ccc(CCN(C)CCS(=O)(=O)c2ccc(Cl)cc2)cc1OC	63.7%
O=C(Cn1cc(-c2ccccc2)ncc1=O)Nc1nnc[nH]1	13%
CCNC(=O)c1nnn(Cc2ccccc2)c1OC	-19%
O=C(NC1CCN(c2cccc(OC(F)(F)F)c2)C1=O)C1CCC1 (stereo unspecified)	34.6%
Cc1ccc(-c2nc(CC(=O)N3CCN(c4cnccn4)CC3)cs2)o1	-11.4%
CN(C)C(=O)N1CCN(C(=O)c2ccn3ccnc3c2)CC1	7.97%
O=C1CSC(c2ccc(O)c(Cl)c2)c2c(n(C3CCOCC3)[nH]c2=O)N1 (stereo unspecified)	15%
CN(Cc1ccccc1)c1ncccc1CNC1CCC1	22.5%
O=C(NCCn1cccn1)Nc1cc(C(=O)N2CCOCC2)ccc1Cl	45.2%
CCc1cc(=O)n(CC(=O)N2CCC(C)CC2)c(-c2cccc(F)c2)n1	17.6%
O=C(NCc1cccc(Cl)c1)C1=NOC2(CCNC2)C1 (stereo unspecified)	21.5%
O=C(Cc1cccs1)N1Cc2nc(CN3CCCC3)oc2C1	30.5%
c1ccc(N2CCN(Cc3cnc(C4CCCCO4)nc3)CC2)nc1 (stereo unspecified)	51.7%
COc1ccc(-c2noc(C3=NN(C)C(=O)CC3)n2)cc1OC	-17.8%
Cc1cc(=O)[nH]c(-n2nc(C)c(CCC(=O)NCC(C)C)c2C)n1	11.3%
Cc1nc(NC(=O)C2CCCN(C(N)=O)C2)sc1-c1ccccc1 (stereo unspecified)	34.1%
COC1CCN(c2ccc(F)cc2CN(C)S(C)(=O)=O)CC1	4.52%
Cn1c(=O)[nH]c(=O)n2c(CC(=O)Nc3ccc(Cl)c(Cl)c3)cnc12	20.1%

SMILES	INHIBITION
CC(=O)N1Cc2nc(C(=O)NCCc3cccnc3)oc2C1	70.7%
CCc1nnc(CN2CCCC2Cn2cc(C)cn2)o1 (stereo unspecified)	-29.1%
O=C(OCC1CCCN(C(=O)c2ccccc2)C1)c1cscn1 (stereo unspecified)	10.6%
Cc1ccccc1-c1noc(CN2CCC(c3ccn[nH]3)CC2)n1	-7.46%
CCN(CC)C(=O)Cn1cc(C(=O)NCCc2nc(C)c(C)s2)nn1	39%
CNC(=O)CC1CC2(CCN(S(C)(=O)=O)CC2)c2ccccc21 (stereo unspecified)	6.66%
Cc1cccc(C(C)C)c1NC(=O)CN(C)C(C)c1nccs1 (stereo unspecified)	73.6%
CN(CCO)CC1COCCN1C(=O)CCC1CCCC1 (stereo unspecified)	39.3%
Cc1cnn(CCCNC(=O)NCCS(=O)(=O)Nc2ccccc2)c1	-4.4%
CCCC(=O)NC1CCCN(c2cncc(Br)c2)C1 (stereo unspecified)	55.4%
Cc1ccc2c(c1)C(N(C)C)CC21CCN(CCO)CC1 (stereo unspecified)	-57.1%
O=C(C1CC1)N1CCc2c(ncnc2N2CCN3CCCC3C2)C1 (stereo unspecified)	46.6%
Cn1ccnc(Sc2ccccc2)c1=O	-4.13%
CCCn1ccnc1-c1cccc(NC(=O)C2CCCOC2)c1 (stereo unspecified)	55%
CNC(=O)CC1CCN(Cc2nc(-c3cccc(Cl)c3)oc2C)CC1	13.5%
CC(C)CCNc1c(C#N)c2c(c3nncn13)CN(C)CC2	60.7%
O=C(Nc1ccccc1)c1nn(C2CCS(=O)(=O)C2)c2c1CCCC2 (stereo unspecified)	66.3%
Cn1nccc1NC(=O)c1cccc(CN2C[C@H]3CC[C@@H](C2)N3)c1	6.09%
Cc1cccnc1C(Cc1ccsc1)NC(=O)Cn1cccnc1=O (stereo unspecified)	59%
CNC(=O)COc1ccc(CNc2c(Cl)cccc2C#N)cc1	60.1%
CSc1cc2c(cc1NC(=O)NCc1ccncc1)OCCO2	8.4%
Cc1cc(C)n(CCC(=O)N2CCCC(c3nc(C(C)C)no3)C2)n1 (stereo unspecified)	30.8%
CC(NCCN1CCC(N(C)C)CC1)c1ccc(Cl)s1 (stereo unspecified)	27.7%

SMILES	INHIBITION
Cc1nc(C)n(CC2CCCN(CCCOc3ccc(F)cc3)C2)n1 (stereo unspecified)	40.2%
CCc1nc(CCNc2ccc(S(N)(=O)=O)cc2C#N)cs1	42.4%
Cc1cc(C(=O)Nc2ccc3c(c2)N(C)CCN(C)C3)on1	44.2%
CN(C)[C@@H]1CN(Cc2ccccc2O)C[C@H]1c1cn(C)c2ccccc12	49.5%
CS(=O)(=O)NCC1CCCN(Cc2ccc(F)c3cccnc23)C1 (stereo unspecified)	18.5%
CN(CC(=O)Nc1cc(CC2CCCCC2)n[nH]1)S(C)(=O)=O	-37%
Cc1cc(C)n(CC2CN(c3cnc4ccccc4n3)CCO2)n1 (stereo unspecified)	29.7%
CC(=O)N1CCN(CCCSCc2ccccc2)CC1	-23.5%
CC(C)Oc1ccccc1C1CC(=O)Nc2c1cnn2C (stereo unspecified)	-31.6%
Cc1ccc(NC2CCN(C(=O)COCC(F)(F)F)CC2)nn1	53%
CCOc1ncnc2c1CCN(S(=O)(=O)CC)CC2	30.5%
CCNC(=O)c1ccnc(N2CCCC(COc3ccccc3C)C2)c1 (stereo unspecified)	30.9%
NC(=O)Cn1cc(NC(=O)N2CCCCCC2)cn1	2.5%
CS(=O)(=O)NCCC(=O)Nc1cnn(-c2ccccc2Cl)c1	7.08%
Cc1ccsc1CNCCCOc1ccccn1	-19.1%
CC(=O)CSc1nc2c(cnn2CCO)c(=O)[nH]1	-8.41%
O=C(O)c1cn(CC2CCCN(c3nccc4occc34)C2)nn1 (stereo unspecified)	-2.48%
CNC(=O)C1CCN(c2nccc(CCC(F)(F)F)n2)C1 (stereo unspecified)	50.1%
NC(=O)C1CCN(C(=O)NCc2ccccc2-n2cccn2)C1 (stereo unspecified)	0.914%
Cc1nc(CN2CCC(c3nc4ccccc4n3C)CC2)co1	42.3%
O=C(c1ccco1)N1CC[C@@H]2O[C@@H](COCC3CCOCC3)CC[C@@H]21	68.9%
CCc1ccc(S(=O)(=O)N2CCCC(c3ncc[nH]3)C2)s1 (stereo unspecified)	81.2%
Fc1ccc(-c2nc(CN3CCCC3Cn3cncn3)co2)cc1F (stereo unspecified)	33.7%

SMILES	INHIBITION
CNC(=O)[C@@H]1C[C@H]2CN(Cc3nccs3)C[C@H]2N1C	46.6%
Cc1nccn1C1CCCN(C(=O)c2cnc[nH]2)C1 (stereo unspecified)	-9.37%
O=C(NCc1ccccn1)[C@@]12CCO[C@@H]1CCN(Cc1ccccn1)C2	51.2%
CC(C)(C)c1ccc(S(=O)(=O)CCNC(=O)c2cnccn2)cc1	26.8%
O=C(c1ccco1)N1C[C@H]2CCCN(CC3CC3)[C@H]2C1	25.5%
COc1cc(CNCC(C)O)cc(Cl)c1OCc1ccc(C)cc1 (stereo unspecified)	52.2%
O=C(c1ccoc1)N1CCN(Cc2ccccc2F)CC1	18.3%
Cc1cnc(C(=O)N2CCCC(n3cncn3)C2)cn1 (stereo unspecified)	41.5%
c1cnnc(N2CCCC2CNCc2cccs2)c1 (stereo unspecified)	19.5%
Cc1ccc(C)c(S(=O)(=O)NC(=O)c2cccc3c2OCCO3)c1	68.8%
O=C(O)C1(Cc2ccc(-c3cccs3)cc2)CCNC1 (stereo unspecified)	35.55%
O=C(Nc1cc(F)ccc1OCC1CCCO1)c1ccccn1 (stereo unspecified)	-25.9%
NC(=O)C1CCN(C(=O)Cn2ccc3cc(Br)ccc32)CC1	30.6%
COCCNc1nc(-c2ccc(S(=O)(=O)N3CCCCC3)cc2)cs1	-1.16%
COc1cccc(-n2nnc(C(=O)N3CCCC(C)C3)c2C)c1 (stereo unspecified)	-60.35%
COCC(=O)N1CCC(c2c(C(=O)N(C)C)sc3ncccc23)C1 (stereo unspecified)	9.54%
CN(Cc1ccncc1)C1CC2(CCN(Cc3ccccn3)CC2)C1	28.7%
CC(NC(=O)N1CCC(n2cncn2)CC1)c1ccc(F)cc1 (stereo unspecified)	17.4%
NC(=O)CC1CCN(Cc2ccccc2OCC(F)(F)F)CC1	16.1%
COCCC(=O)N1CCCC(CCc2ccc(F)c(F)c2)C1 (stereo unspecified)	4.97%
NCC1CCC(C(NC(=O)CC2CCCC2)c2ccccn2)CC1 (stereo unspecified)	1.11%
OCC1CCC2(CC1)CN(Cc1ccccn1)Cc1ccccc1O2 (stereo unspecified)	21%
Cn1ccnc1C1CCCN(C(=O)c2ccncc2F)C1 (stereo unspecified)	42.5%

SMILES	INHIBITION
CCc1cccc(C)c1NC(=O)NCCCN(CC)S(C)(=O)=O	-17.7%
COc1ncccc1C(=O)N1CC[C@H]2C[C@H](c3ccncn3)O[C@@H]2C1	52%
O=C(c1c[nH]c(=O)[nH]c1=O)N1CCCC(c2cnccn2)C1 (stereo unspecified)	53%
Cc1cnn(CC(C)NCc2ccc(C#N)cc2)c1 (stereo unspecified)	32.8%
Cc1noc(C)c1CN1CCN(C(C)c2nc(C3CC3)no2)CC1 (stereo unspecified)	59%
CCN(CCO)C[C@@H]1CN(c2cc(C(F)(F)F)cc(C)n2)C[C@@H]1CO	12.9%
C=c1ncsc1=C1NN=C(C2CCCN2C(=O)c2ccn(CC)n2)O1 (stereo unspecified)	9.535%
COCCNC(=O)C1CN(Cc2ccsc2)Cc2ccnn2C1 (stereo unspecified)	5.36%
Cc1ccc(C(=O)N2CC3(CCNCC3)c3cc(Cl)ccc32)cn1	5.04%
Cn1cc(-c2cnc(N3CCOCC3)nc2)cc1C(=O)NC1CC1	-1.55%
Cn1cnnc1C1CCCN1C(=O)Nc1cccc(OC(F)F)c1 (stereo unspecified)	30.7%
Cc1ccc(Cc2cnc(NC(=O)C3CNC(=O)N3)s2)cc1F (stereo unspecified)	55.5%
Cc1cc(-c2nn3c(C4CCC4)nnc3s2)on1	34.6%
c1cc(CNCc2ccnc(N3CCCC3)c2)c2c(c1)OCCCO2	98.3%
Cn1ccc(NC(=O)CN2C[C@@H]3CC[C@H]2CN(Cc2ccccn2)C3)n1	45.8%
Cc1nc(C2CCCNC2)cc(N(C)CCc2ccccc2)n1 (stereo unspecified)	-16.5%
Cc1[nH]nc2ncc(C(=O)N3CCN(CC(C)O)CC3)cc12 (stereo unspecified)	-0.96%
Fc1cccc(-c2nnn3c2COCC(CNCc2nccs2)C3)c1 (stereo unspecified)	47.5%
COc1ccc(C(=O)NS(=O)(=O)c2cncc(Br)c2)c(OC)c1	29.4%
